Measurements: the supplement of paper PMC10849652
The full data set covers some 7,900 targets. This sample favours those with a hit. About 0.6% of all pairs of compound and target were hits.

Assays:
Assay in all cases: log2 fold change, soluble protein after heating vs DMSO (PISA); higher = thermal stabilisation; K562 cells, 10 uM, 30 min; active = over 0.2 and 3.5 SD of the protein, either way, in both replicates (recomputed)
erlotinib = compound: C#Cc1cccc(Nc2ncnc3cc(OCCOC)c(OCCOC)cc23)c1 [erlotinib]
In short: (§1)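 Aliquots of K562 cells (2×10^6 cells/mL) treated with 10 μM compound for 30 min were heated for 3 min over 48°C-58°C. After pooling and extraction in PBS with 0.5% NP-40 at 4°C, soluble protein from a 21,000xg, 90 min spin was quantified by TMTpro 16plex LC-MS/MS with channel sums equalised. Thermal stability is expressed against control samples, from duplicates, as a log2 fold change.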

[1] = compound: C/C(=N\NC(=O)C1=CC(=CC=C1)S(=O)(=O)N2CCOCC2)/C3=C(C=CC(=C3)Cl)O
In short: as §1

[2] = compound: C1=CC(=C(C=C1Cl)C2=NC3=NC=CN=C3C(=N2)NC4=CC=NC=C4)F
In short: as §1

[3] = compound: C1=CC(=CC=C1C2=NC3=C(N2)C=C(C=C3)C(=O)N)OC4=CC=C(C=C4)Cl
In short: as §1

[4] = compound: C1=CC2=C(C=CC(=C2)/C=C\3/C(=O)NC(=NCC4=CC=CS4)S3)N=C1
In short: as §1

[5] = compound: C1=CC2=NC=CN=C2C=C1/C=C/3\C(=O)NC(=O)S3
In short: as §1

[6] = compound: C1=CC=C(C=C1)C2=NC(=C(N2)C3=CC=NC=C3)C4=CC(=C(C=C4)Cl)O
In short: as §1

[7] = compound: C1=CC=C2C(=C1)C3=NNC4=CC=CC(=C43)C2=O
In short: as §1

[8] = compound: C1CCN(C1)C(=O)NC2=CC=CC(=C2)NC3=NC=C(C(=N3)NCCC4=CN=CN4)Br
In short: as §1

[9] = compound: C1CN(CCC1(CC2=CC=C(C=C2)Cl)N)C3=NC=NC4=C3C=CN4
In short: as §1

IRAK-1-4 Inhibitor I = compound: C1COCCN1CCN2C3=CC=CC=C3N=C2NC(=O)C4=CC(=CC=C4)[N+](=O)[O-] [IRAK-1-4 Inhibitor I]
In short: as §1

ibrutinib = compound: C=CC(=O)N1CCC[C@@H](n2nc(-c3ccc(Oc4ccccc4)cc3)c3c(N)ncnc32)C1 [ibrutinib]
In short: as §1

[10] = compound: CC(=O)c1cnc2ccc(-c3cc(Cl)c(O)c(Cl)c3)nc2c1N[C@H]1CC[C@H](CN(C)C)CC1
In short: as §1

ralimetinib = compound: CC(C)(C)Cn1c(N)nc2ccc(-c3[nH]c(C(C)(C)C)nc3-c3ccc(F)cc3)nc21 [ralimetinib]
In short: as §1

[11] = compound: CC(C)(O)CC(=O)NCCn1ccc2ncnc(Nc3ccc(Oc4cccc(C(F)(F)F)c4)c(Cl)c3)c21
In short: as §1

[12] = compound: CC(C)C1=C2N=C(C=C(N2N=C1)NCC3=CC=CC=C3)NCCCCCCN
In short: as §1

[13] = compound: CC(C)C[C@@H](C=O)NC(=O)[C@H](CC(C)C)NC(=O)[C@H](CC(C)C)NC(=O)OCc1ccccc1
In short: as §1

pinometostat = compound: CC(C)N(C[C@H]1O[C@@H](n2cnc3c(N)ncnc32)[C@H](O)[C@@H]1O)[C@H]1C[C@@H](CCc2nc3cc(C(C)(C)C)ccc3[nH]2)C1 [pinometostat]
In short: as §1

[14] = compound: CC1=C(C(CC(=O)N1)C2=CC=C(C=C2)C(F)(F)F)C(=O)NC3=C(C=C4C(=C3)C=NN4)F
In short: as §1

[15] = compound: CC1=C(C2=C(C=C1)C(=O)C3=CC=CC=C3N2CCCN)C
In short: as §1

Measured: log2 fold change

MAP2K7 isoform 4 (UniProt O14733)
inactive: erlotinib 0.021 | [1] -0.005 | [2] 0.061 | [3] 0.017 | [4] 0.01 | [5] 0.017 | [6] -0.009 | [7] -0.032 | [8] -0.012 | [9] 0.023 | IRAK-1-4 Inhibitor I 0.013 | [10] 0.175 | ralimetinib -0.043 | [11] -0.013 | [12] -0.025 | [13] 0.051 | pinometostat 0.022 | [14] 0.033 | [15] 0.032
active: ibrutinib -0.301

IRAK4 (UniProt Q9NWZ3)
active: [12] -0.252
inactive: erlotinib 0.041 | [1] -0.009 | [2] 0.068 | [3] -0.038 | [4] 0.059 | [5] -0.023 | [6] 0.011 | [7] -0.004 | [8] 0.069 | [9] -0.074 | IRAK-1-4 Inhibitor I -0.012 | ibrutinib 0.002 | [10] 0.196 | ralimetinib -0.014 | [11] -0.092 | [13] -0.026 | pinometostat 0.065 | [14] 0.02 | [15] -0.002

KTN1 (UniProt Q86UP2)
inactive: erlotinib -0.013 | [1] -0.007 | [2] -0.05 | [3] -0.08 | [4] 0.058 | [5] -0.006 | [6] -0.04 | [7] -0.032 | [8] -0.028 | [9] -0.129 | IRAK-1-4 Inhibitor I -0.066 | ibrutinib -0.029 | [10] 0.065 | ralimetinib 0.098 | [11] 0 | [13] 0.072 | pinometostat 0.102 | [14] -0.019 | [15] 0.071
active: [12] -0.343

KIF2C (UniProt Q99661)
inactive: erlotinib 0.036 | [1] 0.09 | [2] 0.036 | [3] 0.021 | [4] 0.01 | [5] -0.004 | [6] 0.043 | [7] 0.019 | [8] -0.031 | [9] -0.103 | IRAK-1-4 Inhibitor I -0.111 | ibrutinib -0.033 | [10] -0.058 | ralimetinib 0.028 | [11] -0.069 | [12] -0.065 | [13] 0.035 | pinometostat 0.031 | [14] -0.008 | [15] 0.028

IGFBP4 (UniProt P22692)
Sequence of UniProt P22692 (P22692 whole entry, looked up): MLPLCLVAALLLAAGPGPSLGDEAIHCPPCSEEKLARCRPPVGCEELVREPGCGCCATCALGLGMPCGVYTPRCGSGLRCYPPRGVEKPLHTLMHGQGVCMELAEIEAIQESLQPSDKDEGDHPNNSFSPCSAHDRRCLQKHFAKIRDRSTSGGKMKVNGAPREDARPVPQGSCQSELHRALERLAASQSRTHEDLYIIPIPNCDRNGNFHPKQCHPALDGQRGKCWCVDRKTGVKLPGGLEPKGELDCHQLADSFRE
inactive: erlotinib -0.03 | [1] -0.14 | [2] 0.023 | [3] 0.093 | [4] -0.124 | [5] 0.178 | [6] -0.051 | [7] -0.217 | [8] 0.108 | [9] 0.076 | IRAK-1-4 Inhibitor I 0.011 | ibrutinib -0.015 | [10] 0.171 | ralimetinib -0.04 | [11] 0.047 | [12] 0.028 | [13] 0.054 | pinometostat 0.032 | [14] 0.034 | [15] -0.09

MAP3K20 (UniProt Q9NYL2)
inactive: erlotinib 0.014 | [1] -0.013 | [2] -0.009 | [3] 0.043 | [4] -0.009 | [5] 0.038 | [6] -0.011 | [7] -0.106 | [8] -0.046 | [9] -0.036 | IRAK-1-4 Inhibitor I -0.043 | ibrutinib -0.167 | ralimetinib 0.019 | [11] -0.032 | [12] 0.034 | [13] 0.052 | pinometostat 0.099 | [14] 0.073 | [15] 0.027
active: [10] -0.654

MGST3 (UniProt O14880)
inactive: erlotinib -0.025 | [1] -0.03 | [2] 0.013 | [3] 0.003 | [4] 0.006 | [5] 0.041 | [6] -0.022 | [7] -0.023 | [8] 0.019 | [9] 0.016 | IRAK-1-4 Inhibitor I 0.115 | ibrutinib 0.042 | [10] 0.036 | ralimetinib 0.062 | [11] 0.041 | [12] 0.073 | [13] 0.006 | pinometostat -0.025 | [14] 0.011 | [15] -0.014

IPO11 isoform 2 (UniProt Q9UI26)
inactive: erlotinib -0.063 | [1] 0.066 | [2] 0.074 | [3] 0.013 | [4] 0.016 | [5] 0.038 | [6] 0.011 | [7] -0.023 | [8] 0.001 | [9] -0.009 | IRAK-1-4 Inhibitor I 0.011 | ibrutinib -0.014 | [10] 0.039 | ralimetinib -0.016 | [11] -0.095 | [12] 0.018 | [13] -0.039 | pinometostat -0.035 | [14] 0.002 | [15] -0.018

MED12 isoform 2 (UniProt Q93074)
Sequence of UniProt Q93074 (Q93074 whole entry, looked up): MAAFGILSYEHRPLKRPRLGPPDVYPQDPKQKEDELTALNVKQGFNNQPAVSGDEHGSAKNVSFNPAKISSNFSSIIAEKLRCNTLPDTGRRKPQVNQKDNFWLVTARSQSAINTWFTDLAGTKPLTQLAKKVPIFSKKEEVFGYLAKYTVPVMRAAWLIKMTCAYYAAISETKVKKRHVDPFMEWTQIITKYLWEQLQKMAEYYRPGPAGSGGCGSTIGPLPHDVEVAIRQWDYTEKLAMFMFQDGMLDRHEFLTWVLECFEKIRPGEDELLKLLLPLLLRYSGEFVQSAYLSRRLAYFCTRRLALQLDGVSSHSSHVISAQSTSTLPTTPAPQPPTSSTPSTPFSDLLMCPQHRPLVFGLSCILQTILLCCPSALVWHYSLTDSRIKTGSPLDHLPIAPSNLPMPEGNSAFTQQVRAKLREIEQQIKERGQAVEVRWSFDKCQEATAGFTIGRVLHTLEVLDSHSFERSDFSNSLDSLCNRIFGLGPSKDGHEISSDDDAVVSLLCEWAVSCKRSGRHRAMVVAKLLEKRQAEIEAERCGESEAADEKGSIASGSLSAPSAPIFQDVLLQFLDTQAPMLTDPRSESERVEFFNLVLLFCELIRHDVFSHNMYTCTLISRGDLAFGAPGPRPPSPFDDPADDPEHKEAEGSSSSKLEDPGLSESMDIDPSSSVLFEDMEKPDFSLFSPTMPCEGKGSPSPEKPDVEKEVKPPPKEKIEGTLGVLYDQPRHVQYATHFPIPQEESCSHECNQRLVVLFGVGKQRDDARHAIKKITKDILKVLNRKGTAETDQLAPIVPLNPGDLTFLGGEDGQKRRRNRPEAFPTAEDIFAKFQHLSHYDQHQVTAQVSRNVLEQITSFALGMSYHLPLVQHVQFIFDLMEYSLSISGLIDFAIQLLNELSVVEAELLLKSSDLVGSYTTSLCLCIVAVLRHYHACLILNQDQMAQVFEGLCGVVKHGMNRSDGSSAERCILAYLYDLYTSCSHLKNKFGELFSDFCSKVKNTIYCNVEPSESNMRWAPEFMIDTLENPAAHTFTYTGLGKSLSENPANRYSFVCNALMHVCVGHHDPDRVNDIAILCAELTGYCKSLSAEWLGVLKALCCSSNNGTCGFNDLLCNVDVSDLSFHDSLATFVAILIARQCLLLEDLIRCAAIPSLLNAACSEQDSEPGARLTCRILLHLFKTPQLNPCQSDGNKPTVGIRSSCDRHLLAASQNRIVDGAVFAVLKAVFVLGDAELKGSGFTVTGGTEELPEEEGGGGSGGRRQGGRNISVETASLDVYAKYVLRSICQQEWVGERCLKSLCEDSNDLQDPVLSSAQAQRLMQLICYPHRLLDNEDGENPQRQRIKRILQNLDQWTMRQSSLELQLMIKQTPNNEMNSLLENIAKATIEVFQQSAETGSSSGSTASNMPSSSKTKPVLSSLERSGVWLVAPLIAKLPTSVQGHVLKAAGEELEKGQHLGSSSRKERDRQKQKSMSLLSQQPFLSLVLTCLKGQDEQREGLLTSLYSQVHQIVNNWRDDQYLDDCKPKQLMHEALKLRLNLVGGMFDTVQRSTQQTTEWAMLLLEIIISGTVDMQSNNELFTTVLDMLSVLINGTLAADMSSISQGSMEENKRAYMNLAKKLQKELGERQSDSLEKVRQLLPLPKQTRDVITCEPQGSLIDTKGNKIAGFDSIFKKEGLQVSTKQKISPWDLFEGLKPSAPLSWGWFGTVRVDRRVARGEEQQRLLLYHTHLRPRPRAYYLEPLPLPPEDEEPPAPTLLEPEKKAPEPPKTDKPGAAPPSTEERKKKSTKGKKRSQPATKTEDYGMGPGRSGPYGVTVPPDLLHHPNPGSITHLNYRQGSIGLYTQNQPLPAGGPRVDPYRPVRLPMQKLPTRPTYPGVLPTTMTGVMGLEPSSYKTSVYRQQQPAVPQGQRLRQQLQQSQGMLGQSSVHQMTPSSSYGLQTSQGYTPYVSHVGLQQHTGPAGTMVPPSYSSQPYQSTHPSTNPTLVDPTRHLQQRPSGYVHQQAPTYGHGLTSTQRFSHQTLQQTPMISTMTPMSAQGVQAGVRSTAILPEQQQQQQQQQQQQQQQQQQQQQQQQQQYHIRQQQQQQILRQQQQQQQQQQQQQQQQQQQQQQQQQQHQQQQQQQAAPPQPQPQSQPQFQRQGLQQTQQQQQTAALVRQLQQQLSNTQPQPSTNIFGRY
active: [10] -0.747
inactive: erlotinib 0.022 | [1] 0.04 | [2] -0.031 | [3] 0.188 | [4] 0.101 | [5] 0.121 | [6] 0.012 | [7] -0.361 | [8] 0.193 | [9] -0.11 | IRAK-1-4 Inhibitor I -0.057 | ibrutinib -0.098 | ralimetinib -0.05 | [11] -0.024 | [12] -0.291 | [13] -0.005 | pinometostat 0.251 | [14] -0.053 | [15] -0.04

MICU2 (UniProt Q8IYU8)
inactive: erlotinib -0.013 | [1] -0.013 | [2] -0.06 | [3] -0.002 | [4] -0.038 | [5] -0.015 | [6] 0.103 | [7] 0.018 | [8] 0.045 | [9] -0.042 | IRAK-1-4 Inhibitor I -0.039 | ibrutinib -0.001 | [10] -0.026 | ralimetinib -0.05 | [11] -0.12 | [12] -0.292 | [13] 0.128 | pinometostat 0.211 | [14] 0.072 | [15] 0.136

ILVBL (UniProt A1L0T0)
Sequence of UniProt A1L0T0 (A1L0T0 whole entry, looked up): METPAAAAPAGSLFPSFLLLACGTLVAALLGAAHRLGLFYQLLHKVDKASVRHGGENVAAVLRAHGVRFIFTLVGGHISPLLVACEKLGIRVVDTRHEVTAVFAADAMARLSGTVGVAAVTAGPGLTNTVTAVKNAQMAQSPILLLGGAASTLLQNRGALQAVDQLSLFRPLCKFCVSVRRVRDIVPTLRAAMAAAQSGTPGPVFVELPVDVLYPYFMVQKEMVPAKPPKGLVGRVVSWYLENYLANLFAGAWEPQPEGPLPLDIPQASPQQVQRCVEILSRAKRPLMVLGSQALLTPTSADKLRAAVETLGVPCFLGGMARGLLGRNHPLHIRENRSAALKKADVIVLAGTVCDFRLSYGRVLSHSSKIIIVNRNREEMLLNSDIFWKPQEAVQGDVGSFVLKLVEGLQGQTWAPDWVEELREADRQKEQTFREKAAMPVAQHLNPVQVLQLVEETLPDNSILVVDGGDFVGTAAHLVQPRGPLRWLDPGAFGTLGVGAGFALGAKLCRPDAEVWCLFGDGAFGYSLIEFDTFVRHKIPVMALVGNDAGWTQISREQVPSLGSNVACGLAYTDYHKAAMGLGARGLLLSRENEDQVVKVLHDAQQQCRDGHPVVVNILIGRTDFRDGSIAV
inactive: erlotinib 0.027 | [1] 0.092 | [2] -0.035 | [3] -0.02 | [4] 0.178 | [5] -0.03 | [6] 0.009 | [7] -0.026 | [8] 0.014 | [9] 0.095 | IRAK-1-4 Inhibitor I 0.073 | ibrutinib 0.048 | [10] -0.027 | ralimetinib -0.075 | [11] -0.053 | [12] 0.058 | [13] -0.018 | pinometostat 0.066 | [14] -0.013 | [15] 0.025

LYPLA2 (UniProt O95372)
Sequence of UniProt O95372 (O95372 whole entry, looked up): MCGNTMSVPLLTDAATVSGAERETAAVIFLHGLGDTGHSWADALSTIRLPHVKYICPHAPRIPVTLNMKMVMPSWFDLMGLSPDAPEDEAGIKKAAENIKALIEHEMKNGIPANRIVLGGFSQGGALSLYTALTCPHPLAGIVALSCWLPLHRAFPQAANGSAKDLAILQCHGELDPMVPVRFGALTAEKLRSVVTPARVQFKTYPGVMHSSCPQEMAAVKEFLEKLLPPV
inactive: erlotinib -0.008 | [1] 0.021 | [3] -0.01 | [4] 0.081 | [5] 0.097 | [6] 0.14 | [7] -0.016 | [8] -0.084 | [9] -0.122 | IRAK-1-4 Inhibitor I 0.062 | ibrutinib 0.003 | [10] -0.134 | ralimetinib -0.036 | [11] -0.106 | [12] -0.04 | [13] -0.056 | pinometostat -0.067 | [14] -0.021 | [15] 0.197
active: [2] 0.345

IPO9 (UniProt Q96P70)
inactive: erlotinib -0.021 | [1] 0.073 | [2] 0.01 | [3] -0.061 | [4] 0.023 | [5] 0.096 | [6] -0.035 | [7] -0.024 | [8] -0.02 | [9] 0.052 | IRAK-1-4 Inhibitor I 0.024 | ibrutinib -0.082 | [10] 0.113 | ralimetinib 0.01 | [11] -0.079 | [12] -0.039 | [13] -0.068 | pinometostat 0.012 | [14] -0.025
active: [15] 0.447

KIF1B isoform 4 (UniProt O60333)
Sequence of UniProt O60333 (O60333 whole entry, looked up): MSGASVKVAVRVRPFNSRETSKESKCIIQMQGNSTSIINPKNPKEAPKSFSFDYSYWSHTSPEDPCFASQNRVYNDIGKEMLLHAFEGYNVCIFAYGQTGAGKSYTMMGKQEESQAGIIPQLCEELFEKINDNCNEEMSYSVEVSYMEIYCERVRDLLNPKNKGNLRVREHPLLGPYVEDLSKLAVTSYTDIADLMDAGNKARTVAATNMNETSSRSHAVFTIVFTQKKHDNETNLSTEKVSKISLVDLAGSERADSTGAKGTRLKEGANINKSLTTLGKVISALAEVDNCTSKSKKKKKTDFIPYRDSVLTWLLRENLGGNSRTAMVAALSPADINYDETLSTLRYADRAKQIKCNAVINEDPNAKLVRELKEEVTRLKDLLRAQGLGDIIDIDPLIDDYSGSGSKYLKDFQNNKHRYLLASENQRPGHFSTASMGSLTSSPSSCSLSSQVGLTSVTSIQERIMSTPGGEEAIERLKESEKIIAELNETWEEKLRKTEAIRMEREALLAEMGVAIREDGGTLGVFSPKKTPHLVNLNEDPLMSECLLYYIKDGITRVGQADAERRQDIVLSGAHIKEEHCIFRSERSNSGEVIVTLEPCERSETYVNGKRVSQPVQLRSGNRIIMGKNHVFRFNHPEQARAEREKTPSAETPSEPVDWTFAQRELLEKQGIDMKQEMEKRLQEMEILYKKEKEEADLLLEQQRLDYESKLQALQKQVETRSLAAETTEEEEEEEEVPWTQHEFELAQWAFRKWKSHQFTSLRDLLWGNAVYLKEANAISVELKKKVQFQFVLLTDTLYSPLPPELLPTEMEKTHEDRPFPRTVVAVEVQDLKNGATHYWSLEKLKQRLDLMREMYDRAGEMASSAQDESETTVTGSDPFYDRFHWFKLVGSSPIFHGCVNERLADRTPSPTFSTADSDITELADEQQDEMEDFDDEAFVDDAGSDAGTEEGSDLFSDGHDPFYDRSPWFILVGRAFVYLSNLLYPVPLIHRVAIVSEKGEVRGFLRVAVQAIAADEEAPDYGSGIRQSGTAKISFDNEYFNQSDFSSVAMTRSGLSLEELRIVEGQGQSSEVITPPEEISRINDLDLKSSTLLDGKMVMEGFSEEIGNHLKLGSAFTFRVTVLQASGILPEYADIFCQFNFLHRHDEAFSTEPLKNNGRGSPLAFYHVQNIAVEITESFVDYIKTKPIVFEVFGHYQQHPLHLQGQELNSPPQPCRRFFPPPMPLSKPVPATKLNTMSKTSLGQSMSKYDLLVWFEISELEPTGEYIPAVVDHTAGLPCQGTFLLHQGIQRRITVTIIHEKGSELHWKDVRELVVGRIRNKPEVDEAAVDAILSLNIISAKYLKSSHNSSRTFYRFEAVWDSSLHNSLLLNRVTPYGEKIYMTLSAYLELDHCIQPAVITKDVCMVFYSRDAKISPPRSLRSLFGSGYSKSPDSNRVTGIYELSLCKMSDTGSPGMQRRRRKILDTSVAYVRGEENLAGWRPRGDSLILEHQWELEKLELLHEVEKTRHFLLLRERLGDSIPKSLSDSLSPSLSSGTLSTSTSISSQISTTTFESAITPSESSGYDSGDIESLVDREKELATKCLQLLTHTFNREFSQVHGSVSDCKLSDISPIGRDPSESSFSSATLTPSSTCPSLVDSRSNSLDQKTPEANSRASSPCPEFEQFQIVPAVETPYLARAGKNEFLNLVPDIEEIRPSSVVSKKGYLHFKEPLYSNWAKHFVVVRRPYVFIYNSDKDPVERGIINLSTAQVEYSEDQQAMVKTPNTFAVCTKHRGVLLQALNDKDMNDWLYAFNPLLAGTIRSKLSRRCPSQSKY
inactive: erlotinib 0.031 | [1] 0.095 | [2] 0.042 | [3] -0.059 | [4] 0.002 | [5] 0.018 | [6] -0.092 | [7] 0.078 | [8] -0.02 | [9] -0.091 | IRAK-1-4 Inhibitor I -0.004 | ibrutinib -0.017 | [10] 0 | ralimetinib -0.029 | [11] -0.063 | [12] 0.002 | [13] 0.002 | pinometostat 0.061 | [14] -0.057 | [15] -0.024

LMNB2 (UniProt Q03252)
inactive: erlotinib 0.027 | [1] 0.062 | [2] 0.001 | [3] 0.025 | [4] -0.042 | [5] 0.099 | [6] -0.066 | [7] -0.186 | [8] -0.167 | [9] 0.001 | IRAK-1-4 Inhibitor I -0.026 | ibrutinib -0.017 | ralimetinib -0.018 | [11] 0.052 | [12] -0.093 | [13] 0.03 | pinometostat 0.011 | [14] -0.013 | [15] -0.022
active: [10] -0.214

LIMD1 (UniProt Q9UGP4)
inactive: erlotinib 0.017 | [1] 0.058 | [2] 0.062 | [3] -0.019 | [4] -0.01 | [5] 0.077 | [6] 0.013 | [7] 0.006 | [8] -0.045 | [9] 0.042 | IRAK-1-4 Inhibitor I 0.03 | ibrutinib 0.033 | [10] -0.008 | ralimetinib 0.035 | [11] -0.035 | [12] 0.044 | [13] -0.072 | pinometostat 0.016 | [14] 0.003 | [15] -0.032
